Inconclusive results are not listed. A number with no mark means an inactive call. Active and inactive are the calls of the source. Unless noted, the call rests on the fitted dose curve.
target: Estrogen receptor (Homo sapiens) (UniProt P03372); experiment: qHTS assay to identify small molecule agonists of the estrogen receptor alpha (ER-alpha) signaling pathway using the BG1 cell line (AID 743079; active means well fitted activation curve with a large enough effect in the repeat runs; further: nearly all actives have a fitted effect of over 20% in size); details: BG1Luc4E2 cells, ERE-luciferase agonist, 22 h; at 95 µM (top of the series)
Sequence (P03372 whole entry, looked up): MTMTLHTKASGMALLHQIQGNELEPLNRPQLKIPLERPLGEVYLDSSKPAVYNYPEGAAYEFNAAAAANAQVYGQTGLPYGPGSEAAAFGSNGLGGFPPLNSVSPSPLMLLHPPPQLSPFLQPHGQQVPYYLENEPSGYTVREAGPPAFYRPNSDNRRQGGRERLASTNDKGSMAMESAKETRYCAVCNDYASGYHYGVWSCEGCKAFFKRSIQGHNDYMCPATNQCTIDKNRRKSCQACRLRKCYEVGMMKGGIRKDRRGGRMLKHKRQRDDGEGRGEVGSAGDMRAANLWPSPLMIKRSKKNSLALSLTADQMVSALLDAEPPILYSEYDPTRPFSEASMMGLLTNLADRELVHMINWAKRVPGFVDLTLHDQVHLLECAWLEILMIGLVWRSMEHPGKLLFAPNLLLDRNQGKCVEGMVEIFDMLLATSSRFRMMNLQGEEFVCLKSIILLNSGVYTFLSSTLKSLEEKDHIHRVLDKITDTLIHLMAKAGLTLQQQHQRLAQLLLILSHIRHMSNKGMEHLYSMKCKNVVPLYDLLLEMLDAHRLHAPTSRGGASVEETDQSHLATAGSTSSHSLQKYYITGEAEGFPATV
On the % scale 0 is the no-effect control and ±100 the full control effect.

Point of comparison: O=C1OC(=O)C2C1C1(Cl)C(Cl)=C(Cl)C2(Cl)C1(Cl)Cl (stereo unspecified), activation -12.2%. Against it:
- O=C(Cc1ccccc1)OCc1ccccc1 — higher, 2.04%
- O=C(O)C(Br)CBr (stereo unspecified) — higher, -6.3%

system: not listed separately; experiment: qHTS assay to identify small molecule antagonists of the estrogen receptor alpha (ER-alpha) signaling pathway using the BG1 cell line (AID 743080); details: BG1Luc4E2 ERE-luciferase antagonist mode, luminescence; series mostly up to 70.3 µM; activity change, negative = inhibition: at the top concentration;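 further: BG1 cells stimulated with 17beta-estradiol alongside compound; nearly all actives have a fitted effect of over 25% in size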; further: potency means the concentration at half of the fitted maximal effect
Method in brief: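 BG1-Luc-4E2 cells (endogenous full-length ER-alpha, 4xERE luciferase) hormone-starved 5 days in charcoal-stripped FBS, plated 4,000/well for 24 h, then compound plus 17beta-estradiol for 21.5 h at 37 C; ONE-Glo luminescence read.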

Point of comparison: Cc1coc2c1CCC(C)C2 (stereo unspecified), “activity change, negative = inhibition” value -12.8% [at 95 µM]. Against it:
- O=C(Cc1ccccc1)OCc1ccccc1 — higher, 2.85% [at 95 µM]
- ClC(Cl)Br — higher, 1.24% [at 95 µM]
- O=C(O)C(Br)CBr (stereo unspecified) — higher, 15.2% [at 95 µM]
- COC(=O)c1ccccc1S(=O)(=O)NC(=O)N(C)c1nc(C)nc(OC)n1 — higher, -5.03% [at 95 µM]
- Nc1c(Br)cc([N+](=O)[O-])cc1[N+](=O)[O-] — lower, -43.8% [at 95 µM]

In the case of Nc1cc(Cl)ccc1O, the Potency is reported as 7.45 µM (active).

Point of comparison: CNC(=O)Oc1ccc(N(C)C)c(C)c1, “activity change, negative = inhibition” value 8.26%. Against it:
- CNC(=O)Oc1ccccc1C1OCCO1 — lower, -12.7%
- COP(=S)(OC)Oc1ccc(S(N)(=O)=O)cc1 — higher, 17.5%
- CCSC(=O)N(CC)C1CCCCC1 — lower, -5.41%
- CCCCOC(=O)[C@@H](C)Oc1ccc(Oc2ccc(C#N)cc2F)cc1 — lower, 2.41%
- O=C(Nc1ccccc1)c1ccccc1I — higher, 22.1%
- CC(Cl)(Cl)[N+](=O)[O-] — lower, -6.46%
- CCOP(=S)(OCC)Oc1ncn(-c2ccccc2)n1 — higher, 20.4%
- NC(=O)c1cc([N+](=O)[O-])cc([N+](=O)[O-])c1 — higher, 10.2%
- CCCCOP(=O)(O)OCCCC — lower, -7.59%
- CC1(C)CON(Cc2ccccc2Cl)C1=O — higher, 10.7%
